# Measured values taken from PubChem BioAssay (NCATS).
# Results filed as inconclusive are left out. A call without a number means that no potency is given here. Activity calls are given as the source filed them. The call rests on the fitted dose curve; in most records, active means well fitted inhibition curve with a large enough effect; inconclusive means small, poorly fitted or top-dose-only effect; inactive means no such curve, though single readings can be large or run the other way.
# Assay: Primary fluorescence-based thiol-reactive (MSTI) qHTS assay for identification of artifact compounds. (AID 1845221); further: nearly all actives have a fitted effect of over 65% in size;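 on activity change, negative = thiol reactive: thiol-reactive compounds lower the probe fluorescence signal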
# Settings: MSTI thiol-reactivity probe, 1 h; series mostly up to 53.8 µM
# From the text: PI: Alexander Tropsha Ph.D.
# UNC Eshelman School of Pharmacy
# University of North Carolina, Chapel Hill, North Carolina
# Hits from high-throughput screening (HTS) of chemical libraries are often false positives due to their interference with the assay detection technology. In response to this problem, we generated the largest publicly available library of chemical liabilities and developed a free webtool to predict HTS artifacts, both of which are described herein. More specifically, we generated, curated, and integrated HTS datasets for thiol reactivity, redox activity, and luciferase (firefly and nano) activity. Using these curated datasets, we developed and validated several Quantitative Structure-Interference Relationship (QSIR) models to predict nuisance behavior. […] These models were employed for virtual profiling of the National Center for Advancing Translational Science's (NCATS) in-house library, and 256 compounds for each assay were selected for the experimental validation of nuisance behavior. The BA for these external predictions ranged from 58 to 78% for compounds within the applicability domains of the models. […] The models developed in this study, along with aggregation models previously developed by our group (SCAM Detective) were implemented in "Liability Predictor," an online tool which may be used as part of chemical library design or for triaging HTS hits. Both the models and the curated datasets are publicly available at https://liability.mml.unc.edu/.
# SEQUENCE No. (e.g., 1, 2, 3, etc.); […] (e.g., Cells, Incubation, Reagent, etc.); VALUE; DESCRIPTION.
# 1; Reagent; 4 uL; […].
# 2; Compounds and control; 16 nL; Kalypsis pin tool (Wako USA) equipped with a 1536-well pin head.
# 4; Detection; Fluorescence, ViewLux microplate reader, 525 nm excitation, 598 nm emission.
# NOTES (numbers refer to Sequence numbers above)
# 1. Assays determining (E)-2-(4-mercaptostyryl)-1,3,3-trimethyl-3H-indol-1-ium (MSTI) reactivity were performed as previously described in the literature with modifications for the quick identification of compounds reacting with thiol. In brief, 4 uL of MSTI or positive control Acetyl-MSTI (final concentrations of 4 uM and 4 uM, respectively) in assay buffer (2% DMSO in 1X PBS pH 7.4) was dispensed into all wells of a 1536-well assay plate (solid-bottom black plate; Greiner Bio One, Monroe, NC).
# 2. A Wako Pin-tool (Wako Automation, Richmond, VA) was used to transfer 16 nL of compounds (consisting of 7-plates in qHTS format, final concentration range 18.3 nM to 114 uM) or control MLS001163887 (final concentration range 1.22 nM to 40 uM).
# 3. Plates were centrifuged (121xg, 15 seconds) and incubated for 1 hour at room temperature protected from light.
# 4. Samples were read for fluorescence (Ex/Em = 525(20)/598(25) nm) on a ViewLux CCD imager (PerkinElmer). Data were normalized to Acetyl-MSTI (0% activity) and MSTI (100% activity) and the resulting percent inhibition data were fitted to a 4-parameter Hill equation using NCATS in-house software.
# Potency means the concentration at half of the fitted maximal effect.
Compound,Potency,"activity change, negative = thiol reactive"
CCC(C)(C#N)O[C@@H]1O[C@H](CO)[C@@H](O)[C@H](O)[C@H]1O (stereo not given in full),inactive,–
C/C=C(\C)C(=O)OC1CC2C(CC=C3CC(OC4CC(OC)C(OC5CC(OC)C(OC6OC(C)C(OC7OC(CO)C(O)C(O)C7O)C(OC)C6O)C(C)O5)C(C)O4)CCC32C)C2(O)CCC(C(C)=O)C12C (stereo not given),–,19.1% [at 11.5 µM] (inactive)
C/C=C(\C)C(=O)O[C@H]1[C@H](OC(C)=O)[C@]2(CO)[C@H](O)[C@H](O)[C@]3(C)C(=CCC4[C@@]5(C)CC[C@H](O[C@@H]6O[C@H](C(=O)O)[C@@H](O)[C@H](O[C@@H]7OC[C@H](O)[C@H](O[C@@H]8OC[C@H](O)[C@H](O)[C@H]8O)[C@H]7O)[C@H]6O[C@@H]6O[C@H](CO)[C@@H](O)[C@H](O)[C@H]6O)C(C)(C)C5CC[C@]43C)[C@@H]2CC1(C)C (stereo not given in full),–,214% [at 11.5 µM] (inactive)
COc1ccccc1CN[C@H]1C2CCN(CC2)[C@H]1C(c1ccccc1)c1ccccc1,inactive,–
CC(C)=C1CC[C@]23CO[C@H](C2)[C@@](O)(C(=O)O)CCC13 (stereo not given in full),inactive,–
COC1CC(O[C@H]2CC[C@]3(C=O)C4CC[C@]5(C)[C@@H](C6=CC(=O)OC6)CC[C@]5(O)[C@@H]4CC[C@]3(O)C2)OC(C)C1O[C@@H]1O[C@H](CO)[C@@H](O)[C@H](O)[C@H]1O (stereo not given in full),inactive,–
CO[C@H]1[C@H](O)[C@H](O[C@H]2CC[C@]3(C)C4CC[C@]5(C)[C@H](C6=CC(=O)OC6)CC[C@]5(O)C4CC[C@@H]3C2)O[C@@H](C)[C@@H]1O (stereo not given in full),inactive,–
CC1=C2C(=O)C3[C@@H](CC=C4C[C@@H](O)CC[C@@]43C)[C@@H]2CC[C@]12O[C@@H]1C[C@H](C)CN[C@H]1[C@H]2C (stereo not given in full),inactive,–
N#C[C@@H](O[C@@H]1O[C@H](CO[C@@H]2O[C@H](CO)[C@@H](O)[C@H](O)[C@H]2O)[C@@H](O)[C@H](O)[C@H]1O)c1ccccc1,inactive,–
CCOc1ccccc1-n1c(C(C)N2CCN(C(=O)COc3ccc(Cl)cc3)CC2)nc2ccccc2c1=O (stereo not given),inactive,–
C=C[C@H]1[C@H](O[C@@H]2O[C@H](CO)[C@@H](O)[C@H](O)[C@H]2O)OC=C2C(=O)OCC[C@H]21,inactive,–
COC(=O)N1CCN(C(=O)Cc2ccc(Cl)c(Cl)c2)[C@@H](CN2CCCC2)C1,inactive,–
CN1[C@@H]2CC[C@H]1CC(OC(=O)C1C=Nc3ccccc31)C2 (stereo not given in full),inactive,–
Cn1ncnc1COc1nn2c(-c3c(F)cccc3F)nnc2cc1C1CCC1,inactive,–
CCN1C[C@]2(OC(=O)c3ccccc3NC(C)=O)CC[C@H](OC)[C@@]34[C@@H]2C[C@@H]([C@@H]13)[C@@]1(O)C[C@H](OC)[C@H]2C[C@@H]4[C@]1(O)[C@H]2OC,inactive,–
CC(=O)OC12C(O)C(C)C3(O)C4C=C(C)C(=O)C4CC(CO)=CC3C1C2(C)C (stereo not given),inactive,–
CCCCCCn1c(=O)c(C(=O)Nc2ccc(C(=O)OCCC)cc2)c(O)c2ccccc21,–,-6.91% [at 11.5 µM] (inactive)
CCN1C[C@]2(COC)[C@H](O)C[C@H](OC)[C@]34[C@@H]5C[C@]6(O)[C@H](OC(=O)c7ccccc7)[C@@H]5[C@@](O)([C@H]([C@H](OC)[C@H]23)[C@@H]14)[C@@H](O)[C@@H]6OC,inactive,–
CN[C@H]1[C@H](O)[C@H](O[C@@H]2[C@@H](O)[C@H](O[C@H]3O[C@H]([C@H](C)O)[C@@H](O)[C@H](O)[C@H]3N)[C@@H](N)C[C@H]2N)OC[C@@]1(C)O,inactive,–
CCCN1CCO[C@H]2c3cc(O)ccc3OC[C@@H]21,inactive,–

Compound,Potency,"activity change, negative = thiol reactive"
CC1=C2C[C@H]3[C@@H](CC=C4C[C@@H](O)CC[C@@]43C)[C@@H]2CC[C@]12O[C@@H]1C[C@H](C)CN[C@H]1[C@H]2C,inactive,–
Cc1cccc(NC(=O)N[C@@H]2N=C(c3ccccc3)c3ccccc3N(C)C2=O)c1,inactive,–
CN1CCC[C@@H]1Cc1c[nH]c2ccc(Nc3ncccc3[N+](=O)[O-])cc12,1.68 µM (active),–
CO[C@@H]1[C@H](O)[C@@H](O[C@@H]2C[C@H]3CC[C@@H]4C(CC[C@]5(C)[C@@H](C6=CC(=O)OC6)CC[C@]45O)[C@@]3(C)[C@H](O)C2)O[C@H](C)[C@@H]1O[C@@H]1O[C@H](CO)[C@@H](O)[C@H](O)[C@H]1O (stereo not given in full),inactive,–
O=C1C[C@@H]2OCC=C3CN4CC[C@]56c7ccccc7N1[C@H]5[C@H]2[C@H]3C[C@H]46,inactive,–
OC1(c2ccc(Cl)cc2)c2ccccc2C2=NCCN21 (stereo not given),inactive,–
Cc1c(Cl)cccc1S(=O)(=O)Nc1nc(CC(=O)N2CCN(C)CC2)cs1,inactive,–
C/C=C(\C)C(=O)OC1C(C)OC(OC2C(C)OC(OC3CCC4(C)C(=CCC5C4CCC4(C)C(C(C)OC6OC(COC7OC(CO)C(O)C(O)C7O)C(O)C(O)C6O)CCC54O)C3)CC2OC)C(O)C1OC (stereo not given),–,16.4% [at 11.5 µM] (inactive)
Oc1ccc2c3c1O[C@H]1[C@H](N(CCCl)CCCl)CC[C@@]4(O)[C@@H](C2)N(CC2CC2)CC[C@]314,–,7.36% [at 11.5 µM] (inactive)
Clc1ccc(N2C[C@H]3CC[C@@H](C2)N3)nn1,inactive,–
COC1CC(OC2CCC3(C=O)C(CCC4C3CCC3(C)C(C5=CC(=O)OC5)CCC43O)C2)OC(C)C1OC1OC(CO)C(O)C(O)C1O (stereo not given),inactive,–
COC1CC(OC2CCC3(C)C(=CCC4C3CCC3(C)C(C(C)OC5OC(COC6OC(CO)C(O)C(O)C6O)C(O)C(O)C5O)CCC43O)C2)OC(C)C1OC1OC(C)C(O)C(OC)C1O (stereo not given),–,0.542% [at 11.5 µM] (inactive)
C[C@]12CC[C@H]3[C@@H]([C@H](O)CC4=CC(=O)CC[C@@]43C)[C@@H]1CC[C@@H]2O,inactive,–
C=C(C)[C@H]1O[C@H]2CC[C@@]3(C)[C@@](O)(CC[C@H]4[C@@H]5OC(C)(C)[C@H]6C[C@@H]7C(=C)Cc8c(Cl)cc9[nH]c(c5c9c8[C@@]76O)[C@@]43C)[C@]23O[C@@H]3[C@H]1O,6.3 µM (active),–
COC1=CC(=O)O[C@@H](CCc2ccccc2)C1,inactive,–
C=CC(C)(O)CC/C=C(\C)C(=O)O[C@H]1[C@H](O)[C@@H](CO)O[C@@H](OC(=O)[C@]23CCC(C)(C)CC2C2=CCC4[C@@]5(C)CC[C@H](O[C@@H]6O[C@H](CO[C@@H]7OC[C@H](O)[C@H](O)[C@H]7O[C@@H]7OC[C@@H](O)[C@H](O)[C@H]7O)[C@@H](O)[C@H](O)[C@H]6O)C(C)(C)C5CC[C@@]4(C)[C@]2(C)CC3)[C@@H]1OC1OC(C)C(O[C@@H]2OC[C@@H](O)[C@H](O[C@@H]3OC[C@@H](O)[C@H](O)[C@H]3O)[C@H]2O)C(O)C1O (stereo not given in full),–,28.2% [at 11.5 µM] (inactive)
CC(=O)OC1CC(O)C2(C)C(CC(OC(C)=O)C3(C)C2CCC2(C)C(c4ccoc4)C(=O)C4OC423)C1(C)C (stereo not given),inactive,–
CC(C)(C)c1cc(C(C)(C)C)c2c(c1)C(O)(C(F)(F)F)C(=O)O2 (stereo not given),9.47 µM (active),–
COc1cc2c(cc1OC)[C@@]13CCN4CC5=CCO[C@H]6CC(=O)N2[C@H]1[C@H]6[C@H]5C[C@H]43,inactive,–
CC(CCc1ccc(O)cc1)O[C@@H]1O[C@H](CO[C@H]2OC[C@](O)(CO)[C@H]2O)[C@@H](O)[C@H](O)[C@H]1O (stereo not given in full),inactive,–
